High-throughput results: PubChem BioAssay, National Center for Advancing Translational Sciences (NCATS)
JMJD2A Tudor inh: blocks the human JMJD2A Tudor domain; Potency, µM (titrated, usually from 114 µM), without a hit: at the highest dose activity change, negative = inhibition, most hits filed as inhibitors; actives 4.4% (n = 390,000); AlphaScreen JMJD2A-Tudor / H3K4me3 peptide binding; further: potency means the concentration at half of the fitted maximal effect; on the % scale 0 is the no-effect control and ±100 the full control effect; nearly all actives have a fitted effect of over 50% in size
Target sequence (O75164 whole entry, looked up, the tested form may be a part): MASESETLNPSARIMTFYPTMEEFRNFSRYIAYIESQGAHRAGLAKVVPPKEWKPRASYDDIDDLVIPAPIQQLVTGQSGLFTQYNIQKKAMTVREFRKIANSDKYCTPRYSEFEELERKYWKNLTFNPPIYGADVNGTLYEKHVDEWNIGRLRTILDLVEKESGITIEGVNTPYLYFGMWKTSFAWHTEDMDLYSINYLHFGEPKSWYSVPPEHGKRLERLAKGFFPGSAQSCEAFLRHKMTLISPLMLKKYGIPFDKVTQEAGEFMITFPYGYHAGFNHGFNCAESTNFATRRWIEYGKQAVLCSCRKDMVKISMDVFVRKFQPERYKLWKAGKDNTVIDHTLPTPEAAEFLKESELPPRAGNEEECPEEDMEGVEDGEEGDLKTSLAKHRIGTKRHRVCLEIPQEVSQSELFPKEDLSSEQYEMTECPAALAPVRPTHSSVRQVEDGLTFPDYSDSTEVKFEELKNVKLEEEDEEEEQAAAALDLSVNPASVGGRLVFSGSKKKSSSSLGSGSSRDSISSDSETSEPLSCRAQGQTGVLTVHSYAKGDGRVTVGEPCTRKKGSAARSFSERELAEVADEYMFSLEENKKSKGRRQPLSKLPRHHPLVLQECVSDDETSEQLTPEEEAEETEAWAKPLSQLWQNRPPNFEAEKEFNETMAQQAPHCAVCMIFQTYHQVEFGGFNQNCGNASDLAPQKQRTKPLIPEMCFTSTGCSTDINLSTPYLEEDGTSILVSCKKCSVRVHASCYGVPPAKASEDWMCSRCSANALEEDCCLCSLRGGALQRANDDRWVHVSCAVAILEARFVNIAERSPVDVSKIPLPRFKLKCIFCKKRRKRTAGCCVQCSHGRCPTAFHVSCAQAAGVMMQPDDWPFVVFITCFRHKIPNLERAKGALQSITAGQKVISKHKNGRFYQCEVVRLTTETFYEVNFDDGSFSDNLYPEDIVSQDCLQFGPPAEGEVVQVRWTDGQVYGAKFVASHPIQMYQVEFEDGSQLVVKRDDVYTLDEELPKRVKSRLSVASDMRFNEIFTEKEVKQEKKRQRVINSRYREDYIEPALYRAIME
CtBP-E1A inh: CtBP/E1A binding inhibition; AlphaScreen GST-E1A/His-CtBP binding, 1536-well; stronger effect = lower value; activity change, % (no concentration beside the values); actives 0.49% (n = 340,000); AID 651724; in the data active means activity change below about -65%; inconclusive means mostly about -30% to -63%; further: on the % scale 0 is the no-effect control and ±100 the full control effect
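AlphaScreen with 125 nM GST-E1A and 125 nM His-CtBP (5X stocks) in Tris pH 8.0, 300 mM NaCl, BSA, Tween 20, TCEP. Compounds preincubated 2 h at 37 deg C, then glutathione donor/nickel acceptor beads added for 1 h at 37 deg C in dark.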
HP1b binding inh: HP1-beta chromodomain-methylated histone interaction inhibition | Potency, µM (titrated, usually from 114 µM), inactives show top-dose activity change, negative = inhibition, usual class: inhibitors | AlphaScreen HP1-beta / biotin-H3K9me3 peptide binding | actives 0.56% (n = 390,000); further: potency means the concentration at half of the fitted maximal effect; nearly all actives have a fitted effect of over 70% in size
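HP1-beta protein (50 nM final) preincubated 30 min at room temperature with biotinylated H3(1-18)K9me3 peptide (50 nM) in PBS pH 7.4, 0.01% Tween-20, then compound added for 30 min. AlphaScreen streptavidin donor/nickel chelate acceptor beads (10 ug/mL final), 30 min dark, luminescence read.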
TDP1 inh: blocks human tyrosyl-DNA phosphodiesterase 1. actives 0.28% (n = 350,000). Q9NUW8. Potency, µM (series often up to 130 µM), without a hit: at the top dose activity change, negative = inhibition, most hits filed as inhibitors. recombinant TDP1, AlphaScreen DNA substrate cleavage; further: potency means the concentration at half of the fitted maximal effect; on the % scale 0 is the no-effect control and ±100 the full control effect; nearly all actives have a fitted effect of over 40% in size
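Signal: AlphaScreen proximity between streptavidin donor and anti-FITC acceptor beads on intact substrate. Reaction: Tdp1 1 nM, substrate 15 nM final, 5 min RT after 15 min compound preincubation.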
BAZ2B block: BAZ2B (human) inhibition | Q9UIF8 | AlphaScreen BAZ2B-H3K14Ac peptide displacement | Potency, µM (doses to about 114 µM), for the others: top-dose activity change, negative = inhibition, most hits filed as inhibitors | actives 4.4% (n = 360,000) | AID 504333; further: potency means the concentration at half of the fitted maximal effect; on the % scale 0 is the no-effect control and ±100 the full control effect; nearly all actives have a fitted effect of over 60% in size
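AlphaScreen luminescence quantifies BAZ2B engagement of H3K14Ac peptide; the protein and biotinylated peptide are both at 50 nM final, buffer PBS pH 7.4 with 0.01% Tween-20, all steps at room temperature.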
Six1-Eya2 blk: blocks human Six1 binding to Eya2. AlphaScreen GST-Six1/His-Eya2 binding, biochemical; stronger effect = lower value. activity change, % (no concentration beside the values). actives 0.56% (n = 360,000); in the data active means activity change below about -65%; inconclusive means mostly about -30% to -63%; further: on the % scale 0 is the no-effect control and ±100 the full control effect
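Homogeneous AlphaScreen proximity assay pairing GST-Six1 with His-tagged Eya2 (added as 5X mix: 250 nM and 500 nM) in 50 mM Tris pH 8.0, 300 mM NaCl, 1 mM TCEP. Glutathione donor and nickel acceptor beads; 1 h, 37 °C, dark.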
* hit, by the source's call; ? = inconclusive; . = not tested or not shown; ! = not confirmed by another sample; [ ] = dose if it differs, or a comment. Only some compounds are listed: those with a hit (about 5.3% of all), similar ones and a draw of the others. Unless noted, the call rests on the fitted dose curve; in most records, active means well fitted inhibition curve with a large enough effect; inconclusive means small, poorly fitted or top-dose-only effect; inactive means no such curve, though single readings can be large or run the other way.

SMILES	JMJD2A Tudor inh	CtBP-E1A inh	HP1b binding inh	TDP1 inh	BAZ2B block	Six1-Eya2 blk
Cc1cc(C)nc(SCC(=O)c2ccc(O)c(O)c2)n1	12.6µM*	-16.6	20.3%	.	?	-4.9
Cc1nn(CCc2n[nH]c(=S)n2-c2ccc(F)c(Cl)c2)c(C)c1[N+](=O)[O-]	-23.4%	-0.6	8.6%	4.0%	-6.0%	1.0
CCOc1cccc2sc(N(Cc3cccnc3)C(=O)c3ccc(C#N)cc3)nc12	-27.3%	.	16.6%	2.6%	?	.
CC(=O)n1nc(-c2ccccc2)nc1NCc1ccc(N(C)C)cc1	35.5µM*	-9.6	?	8.1%	25.1µM*	-3.6
N#C/C(=C\c1ccccc1C(=O)O)c1nc2ccccc2[nH]1	-13.9%	0.0	45.6%	.	3.1%	22.7
O=C1NC(=O)C(Cc2ccc(OCCN3COc4ccccc4C3=O)cc2)S1 (stereo not drawn)	.	.	.	10.2%	.	.
O=C(CN1CCSc2ccccc21)N1CCCCC1	-14.4%	.	20.3%[57 µM]	1.8%	-12.2%	.
COc1ccc(CCNC(=O)c2nc(-c3ccc(Cl)cc3)n3c2CCCCC3)c(OC)c1	17.8µM*	.	-22.5%	8.7%	17.8µM*	.
COc1ccc(C2NC(=O)N(C)C3=C2C(=O)N(c2ccc(F)cc2)C3)cc1 (stereo not drawn)	3.7%	.	9.7%	7.0%	-2.1%	.
O=C(NCCCn1ccnc1)C(=O)NCC(c1cccnc1)N1CCN(c2ccccc2)CC1 (stereo not drawn)	56.2µM*	-24.0	10.8%	5.3%	50.1µM*	3.8
CCc1cc2c(nc1CC)CCN(CC/C(C)=N/OCC[C@@H]1C=C[C@H](OC(C)=O)[C@H](COC(C)=O)O1)C2	.	.	.	1.6%[21 µM]	.	.
O=C(CNCc1ccccn1)N1CCc2ccccc2C1	?	-94.7*	8.7%	.	3.98µM*	-89.0*
O=C(O)CN1C(=O)/C(=C\c2cc(Br)ccc2OCc2ccc(F)cc2)SC1=S	?	-11.4	?	.	56.2µM*	-2.3
CO/N=C/c1ccc(Oc2ccc(C)cc2)c([N+](=O)[O-])c1	12.6µM*	-3.2	-0.4%	2.9%	2.1%	-5.9
CC1CCN(C(=O)CSc2nnc3c(n2)[nH]c2ccccc23)CC1	?	-2.0	-1.0%	.	-16.5%	?
CC(=O)c1ccc(N2CCN(c3ncnc4c3c(-c3ccccc3)cn4-c3cccc(C)c3)CC2)cc1	-32.4%	.	6.8%	0.0%	?	.
CN(Cc1ccccc1)C(C(=O)NC1CCCCC1)c1ccc(Cl)cc1 (stereo not drawn)	-1.0%	.	15.0%	5.9%	1.6%	.
Cc1ccc(-c2c3c([nH]c(=S)c2C#N)CCCC3)o1	39.8µM*	-23.3	?	31.6µM*	50.1µM*	-20.4
COc1cccc(/C=N/NC(=O)CSCC(=O)Nc2ccccc2)c1O	-16.8%	-85.2*	35.1%	3.1%	5.9%	-69.8*
C(=N\Nc1ccc2nncn2n1)/c1ccco1	2.1%	?	16.4%	1.9%	-25.1%	-5.8
COc1ccc(N2CCN(C(=O)CN3CCN(c4nc(-c5ccc(F)cc5)cs4)CC3)CC2)cc1	31.6µM*	-1.9	?	8.6%	20µM*	1.2
COc1ccc(N2CCN(c3nc4c(c(=O)n(C)c(=O)n4C)n3Cc3ccccc3)CC2)cc1	56.2µM*	-24.1	?	11.9%	44.7µM*	?
COCCCNC(=O)CCCn1c(SCC(=O)c2ccc(F)cc2)nc2c(sc3ccccc32)c1=O	-8.8%	.	20.7%	3.5%	-13.3%	.
Clc1ccc(CN2CCN(c3ncccn3)CC2)c(Cl)c1	17.8µM*	15.0	?	.	?	1.9
C=CCN1CCc2c(cc(O)c(O)c2Cl)C(c2cccc(C)c2)C1 (stereo not drawn)	.	.	.	9.9%	.	.
SMILES	JMJD2A Tudor inh	CtBP-E1A inh	HP1b binding inh	TDP1 inh	BAZ2B block	Six1-Eya2 blk
C=CCNCCCOc1ccc(C)cc1Br	7.3%	-4.4	30.7%	2.2%	13.2%	3.0
O=C(Nc1ccccc1C(=O)OCc1cc(=O)n2nc(C3CC3)sc2n1)c1cccc(F)c1	4.6%	.	21.9%	3.8%	-4.8%	.
COc1ccc(-c2nc(S(=O)(=O)c3ccc(C)cc3)c(N3CCCCC3)o2)cc1	50.1µM*	.	?	.	?	.
COCCN1C(=O)C(=O)/C(=C(/O)c2cccc(OC)c2)C1c1ccco1 (stereo not drawn)	?	-2.4	4.2%	.	79.4µM*	-0.6
COc1ccc(CC(=O)n2[nH]c(=O)c3ccccc3c2=O)cc1OC	7.4%	-6.2	43.4%	5.7%	0.1%	-0.4
CCOC(=O)c1ccc2ncc(C(=O)OCC)c(Nc3ccc(N4CCOCC4)cc3)c2c1	39.8µM*	-24.1	?	11.0%	14.1µM*	-17.4
COc1ccc(CN2CCN(Cc3ccccc3F)CC2)c(OC)c1	1.26µM*	3.4	?	.	20µM*	-2.9
COc1cc(/C=C2\SC(=S)N(NC(=O)c3ccc(O)c(OC)c3)C2=O)ccc1O	56.2µM*	?	50.1µM*	.	35.5µM*	-6.0
COc1ccc(CNCCCC(=O)Nc2c(Cl)ccc(C)c2Cl)cc1OC	0.794µM*	-6.4	79.4µM*	5.2%	56.2µM*	-7.9
COc1cc(/C=C2/SC(=S)N(c3c(C)n(C)n(-c4ccccc4)c3=O)C2=O)ccc1O	?	-19.4	?	3.6%	44.7µM*	-18.7
COc1ccc(Nc2nc(N)nc(CSC(=S)N3CCOCC3)n2)cc1	-24.8%	.	21.8%	1.2%	-17.1%	1.0
Cc1ccc(CN2CCN(/N=C/c3cccn3C)CC2)c(C)c1	39.8µM*	.	?	10.3%	50.1µM*	?
O=C(Cc1ccc(Nc2nc(=S)[nH]c3ccccc23)cc1)NC1CCCCC1	.	.	.	4.8%	-14.5%	.
CC(C)COCc1ccc(O)c2ncccc12	44.7µM*	-90.9*	16.5%	5.4%	25.1µM*	-79.4*
CC(C)(C)c1cc(=O)n2[nH]c(N)nc2n1	?	0.5	27.7%	0.0%	56.2µM*	-28.5
Cc1ccc(-n2ncc3c(Nc4cccc(C)c4C)ncnc32)cc1	-2.4%	.	41.0%	2.6%	6.6%	.
COc1ccc(-c2nc(CSCC(=O)N3CCN(c4ccc(OC)cc4)CC3)c(C)o2)cc1	?	.	-19.1%	2.3%	35.5µM*	.
CCOc1ccc(NC(=O)CC2C(=O)N(c3ccc(C)cc3)C(=O)N2CCC2=CCCCC2)cc1 (stereo not drawn)	-16.2%	.	43.0%	6.4%	0.8%	.
N/C(=N\NS(=O)(=O)c1ccccc1C(F)(F)F)c1ccccn1	2.6%	.	57.3%	2.5%	-8.2%	-5.7
S=C(c1ccc(-c2cccc(Cl)c2)o1)N1CCCCC1	28.2µM*	?	?	7.5%	31.6µM*	?
